# For some assays here: Results with a measured potency or affinity are listed apart. Active and inactive are the calls of the source. A call without a number means that no potency is given here. How the calls were made is not given here.
# Columns and labels:
# [1] = Ebola virus entry assay, green fluorescence channel
# [2] = Ebola virus entry assay, blue channel fluorescence
# [3] = Ebola virus entry assay, ratio channel
# [4] = Ebola virus entry assay, reporter ratio channel; Channel type: primary
# [5] = Ebola virus entry assay, blue channel (ratio component)
# [6] = Ebola virus entry assay, green channel fluorescence
# [7] = qHTS profiling of the MIPE4 collection as inhibitors of Plasmodium falciparum (DD2) proliferation (AID 743345); settings: P. falciparum Dd2 in erythrocytes, SYBR Green DNA, 72 h; at 28.5 µM (top of the series)
# How it was run: (§1)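 Erythrocytes infected with P. falciparum (0.3% parasitemia, 2.5% hematocrit) incubated with compounds 72 h at 37 C, 5% CO2. Lysis with saponin/Triton buffer containing SYBR Green I, overnight at room temperature in the dark; DNA fluorescence (485/535 nm) normalised to 0.29 uM artemisinin and DMSO.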
# [8] = qHTS profiling of the MIPE4 collection as inhibitors of Plasmodium falciparum (HB3) proliferation (AID 743347); settings: P. falciparum HB3 in erythrocytes, SYBR Green DNA, 72 h; at 28.5 µM (top of the series)
# How it was run: as §1
# [9] = Immunotoxin (HA22) sensitization/mitigation study. Vehicle arm (PBS) (AID 1159510); settings: cancer cells viability with PBS vehicle (HA22 study); series mostly up to 46.1 µM; further: potency means the concentration at half of the fitted maximal effect
# [10] = qHTS profiling of the MIPE4 collection as inhibitors of Plasmodium falciparum (DD2) proliferation (Rep 2) (AID 743346); settings: P. falciparum Dd2 in erythrocytes, SYBR Green DNA, 72 h; at 28.5 µM (top of the series)
# How it was run: as §1
smiles,measurement,setting,value
CC(=O)N(CC(=O)N(C)C)c1ccccc1,efficacy,[1],35.3% (inactive)
same,outcome,[2],inactive
same,outcome,[3],inactive
same,outcome,[4],inactive
same,outcome,[5],inactive
CN1CCOC(c2ccccc2)c2ccccc2C1 (stereo not given),efficacy,[1],45.6% (inactive)
same,outcome,[2],inactive
same,outcome,[3],inactive
same,AC50,[4],39.8 µM (active)
same,outcome,[5],inactive
CCCCC(=O)O[C@]1(C(=O)CO)CC[C@H]2[C@@H]3CCC4=CC(=O)CC[C@]4(C)[C@H]3[C@@H](O)C[C@@]21C,efficacy,[1],66.7% (inactive)
same,outcome,[2],inactive
same,outcome,[3],inactive
same,outcome,[4],inactive
same,outcome,[5],inactive
C[C@]12CC[C@H]3[C@@H](CCC4=CC(=O)CC[C@@]43C)[C@@H]1CC[C@@H]2C(=O)CO,efficacy,[1],61.9% (inactive)
same,outcome,[2],inactive
same,outcome,[3],inactive
same,outcome,[4],inactive
same,outcome,[5],inactive
O=c1n(Cl)c(=O)n(Cl)c(=O)n1Cl,efficacy,[1],-11.8% (inactive)
same,outcome,[2],inactive
same,outcome,[6],inactive
same,outcome,[4],inactive
same,outcome,[5],inactive
Cc1cc(C(C)(C)C)cc(C)c1CC1=NCCN1,"parasite growth remaining, % of DMSO control (lower = more inhibition)",[7],38.8%
same,"growth, % of control",[8],84.3%
same,efficacy,[1],93.8% (inactive)
same,AC50,[2],14.1 µM (active)
same,AC50,[3],12.6 µM (active)
same,AC50,[4],12.6 µM (active)
Cc1[nH]c(=O)c(C#N)cc1-c1ccc2nccn2c1,efficacy,[1],-27% (inactive)
same,outcome,[2],inactive
same,outcome,[6],inactive
same,outcome,[4],inactive
same,outcome,[5],inactive
same,Potency,[9],inactive
COP(=S)(OC)Oc1ccc(Sc2ccc(OP(=S)(OC)OC)cc2)cc1,efficacy,[1],20.5% (inactive)
same,outcome,[2],inactive
same,outcome,[6],inactive
same,outcome,[4],inactive
same,outcome,[5],inactive
C[C@@H]1CCN(C(=O)[C@H](CCCN=C(N)N)NS(=O)(=O)c2cccc3c2NC[C@H](C)C3)[C@@H](C(=O)O)C1,efficacy,[1],-39.7% (inactive)
same,outcome,[2],inactive
same,outcome,[3],inactive
same,outcome,[4],inactive
same,outcome,[5],inactive
C[C@]12CCC(=O)C=C1CC[C@@H]1[C@@H]2[C@@H](O)C[C@@]2(C)[C@H]1CC[C@]2(O)C(=O)CO,efficacy,[1],14.5% (inactive)
same,outcome,[2],inactive
same,outcome,[6],inactive
same,outcome,[4],inactive
same,outcome,[5],inactive
same,Potency,[9],0.296 µM (active)
C[N+]1(C)[C@@H]2CC[C@H]1CC(OC(=O)C(CO)c1ccccc1)C2 (stereo not given in full),efficacy,[1],19.1% (inactive)
same,outcome,[2],inactive
same,outcome,[6],inactive
same,outcome,[4],inactive
same,outcome,[5],inactive
CC(C)(O)C(Cl)(Cl)Cl,efficacy,[1],-12.3% (inactive)
same,outcome,[2],inactive
same,outcome,[6],inactive
same,outcome,[4],inactive
same,outcome,[5],inactive
O=Cc1ccccc1C=O,efficacy,[1],-22.6% (inactive)
same,outcome,[2],inactive
same,outcome,[3],inactive
same,outcome,[4],inactive
same,outcome,[5],inactive
CN1C(=O)CN=C(c2ccccc2)c2cc([N+](=O)[O-])ccc21,efficacy,[1],23.9% (inactive)
same,outcome,[2],inactive
same,outcome,[6],inactive
same,outcome,[4],inactive
same,outcome,[5],inactive
COC(=O)C1=CCCN(C)C1,"parasite growth remaining, % of DMSO control (lower = more inhibition)",[7],98.7%
same,"parasite growth, % of control (lower = inhibition)",[10],47.2%
same,"growth, % of control",[8],93%
same,efficacy,[1],26.3% (inactive)
same,outcome,[2],inactive
same,outcome,[6],inactive
same,outcome,[4],inactive
same,outcome,[5],inactive
C[C@@H]1C[C@@H]([C@H](O)CC2CC(=O)NC(=O)C2)C(=O)[C@@H](C)C1,"parasite growth remaining, % of DMSO control (lower = more inhibition)",[7],6.36%
same,"parasite growth, % of control (lower = inhibition)",[10],6.94%
same,"growth, % of control",[8],5.04%
same,efficacy,[1],-17.6% (inactive)
same,outcome,[2],inactive
same,outcome,[4],inactive
same,outcome,[5],inactive
C[N+]1(CCC(C(N)=O)(c2ccccc2)c2ccccc2)CCCCC1,efficacy,[1],21.3% (inactive)
same,outcome,[2],inactive
same,outcome,[6],inactive
same,outcome,[4],inactive
same,outcome,[5],inactive
CCOC(=O)NC(O)C(Cl)(Cl)Cl (stereo not given),efficacy,[1],20.9% (inactive)
same,outcome,[2],inactive
same,outcome,[6],inactive
same,outcome,[4],inactive
same,outcome,[5],inactive
NC(=O)CN1CCCC1=O,efficacy,[1],23.9% (inactive)
same,outcome,[2],inactive
same,outcome,[6],inactive
same,outcome,[4],inactive
same,outcome,[5],inactive
C=CCc1cc(OC)c(O)c(C(=O)NCCO)c1,"parasite growth remaining, % of DMSO control (lower = more inhibition)",[7],40.8%
same,"parasite growth, % of control (lower = inhibition)",[10],125%
same,"growth, % of control",[8],100%
same,efficacy,[1],-21.5% (inactive)
same,AC50,[2],12.6 µM (active)
same,AC50,[3],22.4 µM (active)
same,AC50,[4],22.4 µM (active)
C=C1C(=C/C=C2\CCC[C@]3(C)[C@@H]([C@H](C)/C=C/[C@@H](O)C4CC4)CC[C@@H]23)C[C@@H](O)C[C@@H]1O,efficacy,[1],59.6% (inactive)
same,outcome,[2],inactive
same,outcome,[3],inactive
same,AC50,[4],39.8 µM (active)
same,outcome,[5],inactive
CC(C)C(Br)C(=O)NC(N)=O (stereo not given),efficacy,[1],-26.9% (inactive)
same,outcome,[2],inactive
same,outcome,[6],inactive
same,outcome,[4],inactive
same,outcome,[5],inactive
NC(=O)OCCCc1ccccc1,efficacy,[1],24.7% (inactive)
same,outcome,[2],inactive
same,outcome,[6],inactive
same,outcome,[4],inactive
same,outcome,[5],inactive
CCC(=O)O[C@H]1CC[C@H]2[C@@H]3CCC4=CC(=O)CC[C@]4(C)[C@H]3CC[C@]12C,efficacy,[1],-42.2% (inactive)
same,outcome,[2],inactive
same,outcome,[6],inactive
same,outcome,[4],inactive
ClC1=C(Cl)C2(Cl)C(CBr)CC1(Cl)C2(Cl)Cl (stereo not given),efficacy,[1],-23.9% (inactive)
same,outcome,[2],inactive
same,outcome,[4],inactive
same,outcome,[5],inactive
CN(C)[C@@H](CCOc1cccc2ccccc12)c1ccccc1,"parasite growth, % of control (lower = inhibition)",[10],31.8%
same,efficacy,[1],-116% (inactive)
same,AC50,[2],7.08 µM (active)
same,AC50,[3],3.16 µM (active)
same,AC50,[4],3.16 µM (active)
CCN(CC)C(C)C(=O)c1ccccc1 (stereo not given),efficacy,[1],12% (inactive)
same,outcome,[2],inactive
same,outcome,[6],inactive
same,outcome,[4],inactive
same,outcome,[5],inactive
O=C(Nc1ccc([N+](=O)[O-])cc1)Nc1ccc([N+](=O)[O-])cc1,efficacy,[1],-37.1% (inactive)
same,outcome,[2],inactive
same,outcome,[3],inactive
same,outcome,[4],inactive
same,outcome,[5],inactive
COc1ccc(C(=O)N2CCCC2=O)cc1,"parasite growth remaining, % of DMSO control (lower = more inhibition)",[7],19.7%
same,"parasite growth, % of control (lower = inhibition)",[10],128%
same,"growth, % of control",[8],103%
same,efficacy,[1],-13.7% (inactive)
same,outcome,[2],inactive
same,outcome,[6],inactive
same,outcome,[4],inactive
same,outcome,[5],inactive
CC(C)NCC(O)c1ccc(N)c(C#N)c1 (stereo not given),efficacy,[1],-19.3% (inactive)
same,outcome,[2],inactive
same,outcome,[6],inactive
same,outcome,[4],inactive
same,outcome,[5],inactive
COCC(=O)N(c1c(C)cccc1C)C(C)C(=O)OC (stereo not given),efficacy,[1],-46.6% (inactive)
same,outcome,[2],inactive
same,outcome,[6],inactive
same,outcome,[4],inactive
same,outcome,[5],inactive
CC(=O)[C@@]1(O)CC[C@H]2[C@@H]3C[C@H](C)C4=CC(=O)CC[C@]4(C)[C@H]3CC[C@@]21C,efficacy,[1],52.6% (inactive)
same,outcome,[2],inactive
same,outcome,[3],inactive
same,outcome,[4],inactive
same,outcome,[5],inactive
CCCCCCCCC(=O)NCc1ccc(O)c(OC)c1,efficacy,[1],-29.4% (inactive)
same,outcome,[2],inactive
same,outcome,[6],inactive
same,outcome,[4],inactive
same,outcome,[5],inactive
Cc1ccc(N=CN(C)C=Nc2ccc(C)cc2C)c(C)c1,efficacy,[1],-16% (inactive)
same,outcome,[2],inactive
same,outcome,[6],inactive
same,outcome,[4],inactive
same,outcome,[5],inactive
OC[C@@H](O)[C@H](O)[C@H](O)[C@@H](O)CO,efficacy,[1],-17.3% (inactive)
same,outcome,[2],inactive
same,outcome,[6],inactive
same,outcome,[4],inactive
same,outcome,[5],inactive
CCCC[N+]1(C)[C@@H]2CC(OC(=O)[C@H](CO)c3ccccc3)C[C@H]1[C@@H]1O[C@@H]12 (stereo not given in full),efficacy,[1],-24.1% (inactive)
same,outcome,[2],inactive
same,outcome,[6],inactive
same,outcome,[4],inactive
same,outcome,[5],inactive
O=C(O)c1nn(Cc2ccc(Cl)cc2Cl)c2ccccc12,"parasite growth remaining, % of DMSO control (lower = more inhibition)",[7],99.8%
same,"parasite growth, % of control (lower = inhibition)",[10],101%
same,"growth, % of control",[8],81.1%
same,efficacy,[1],44.2% (inactive)
same,outcome,[2],inactive
same,outcome,[6],inactive
same,outcome,[4],inactive
same,outcome,[5],inactive
same,Potency,[9],inactive
CCC(=O)O[C@]1(C(=O)SCF)[C@H](C)C[C@H]2[C@@H]3C[C@H](F)C4=CC(=O)C=C[C@]4(C)[C@@]3(F)[C@@H](O)C[C@@]21C,efficacy,[1],69.2% (inactive)
same,outcome,[2],inactive
same,outcome,[3],inactive
same,outcome,[4],inactive
same,outcome,[5],inactive
C[C@@H]1CN(C2CCC(C#N)(c3ccc(F)cc3)CC2)CC[C@]1(C(=O)O)c1ccccc1 (stereo not given in full),efficacy,[1],31.9% (inactive)
same,outcome,[2],inactive
same,outcome,[6],inactive
same,outcome,[4],inactive
same,outcome,[5],inactive
NC(=O)c1ncn([C@@H]2O[C@H](CO)[C@@H](O)[C@H]2O)c1N,efficacy,[1],-19.4% (inactive)
same,outcome,[2],inactive
same,outcome,[6],inactive
same,outcome,[4],inactive
same,outcome,[5],inactive
same,Potency,[9],inactive
COP(=O)(OC)C(O)C(Cl)(Cl)Cl (stereo not given),efficacy,[1],-51.3% (inactive)
same,outcome,[2],inactive
same,outcome,[4],inactive
same,outcome,[5],inactive
CCOC(=O)c1cncn1C(C)c1ccccc1 (stereo not given),efficacy,[1],19.1% (inactive)
same,outcome,[2],inactive
same,outcome,[6],inactive
same,outcome,[4],inactive
same,outcome,[5],inactive
CCCC(=O)O[C@]1(C(=O)CC)CC[C@H]2[C@@H]3CCC4=CC(=O)CC[C@]4(C)[C@H]3[C@@H](O)C[C@@]21C,efficacy,[1],46.1% (inactive)
same,outcome,[2],inactive
same,outcome,[3],inactive
same,outcome,[4],inactive
same,outcome,[5],inactive

# — PubChem BioAssay (NCATS)
